# Most compounds without a hit are left out; they make up all but 3.3% or so of the library.
# AmpC inh detg: AmpC beta-lactamase inhibition with detergent present; P00811; AmpC hydrolysis of nitrocefin, absorbance 480 nm, 0.01% Triton; Potency, µM (series often up to 114 µM), for the others: top-dose activity change, negative = inhibition, most hits filed as inhibitors; actives 0.041% (n = 370,000); AID 485294;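 further: 0% = no-compound wells and -100% = no-enzyme wells; nearly all actives have a fitted effect of over 25% in size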
# Target sequence (P00811 whole entry, looked up): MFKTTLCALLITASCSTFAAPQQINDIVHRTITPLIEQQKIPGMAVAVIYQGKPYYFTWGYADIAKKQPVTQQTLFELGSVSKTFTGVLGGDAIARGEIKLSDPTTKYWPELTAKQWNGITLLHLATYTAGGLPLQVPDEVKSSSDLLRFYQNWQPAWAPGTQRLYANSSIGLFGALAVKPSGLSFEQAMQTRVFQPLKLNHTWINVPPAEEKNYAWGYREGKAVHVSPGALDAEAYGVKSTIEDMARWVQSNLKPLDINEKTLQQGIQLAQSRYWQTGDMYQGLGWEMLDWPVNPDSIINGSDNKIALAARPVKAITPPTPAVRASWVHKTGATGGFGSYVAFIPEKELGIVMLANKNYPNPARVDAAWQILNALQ
#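 AmpC (5.3 nM in the dispensed reagent) in 20 mM phosphate pH 7.0 with 0.01% (detergent screen) or 0.0001% Triton X-100 was preincubated with compounds for 15 min at room temperature. Nitrocefin was then added from an 800 uM solution, and hydrolysis was followed at 480 nm.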
# TbPYK inhibitor: inhibitors of Trypanosoma brucei pyruvate kinase; AID 624173; Potency, µM (highest dose often 76.8 µM), for the others: top-dose activity, negative = inhibition, usual class: inhibitors; actives 0.12% (n = 410,000); TbPYK enzyme, Kinase-Glo Plus ATP luminescence, 45 min; further: on the % scale 0 is the no-effect control and ±100 the full control effect; nearly all actives have a fitted effect of over 50% in size
#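 Glycolytic pyruvate kinase of T. brucei was incubated with substrate, test compound and 130 uM ADP for 45 minutes at room temperature. Luminescent Kinase-Glo Plus signal was measured after 10 minutes.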
# SARS PLP yeast: inhibitors of SARS-CoV papain-like protease in yeast; actives 0.19% (n = 330,000); S. cerevisiae expressing SARS-CoV PLpro, growth rescue; Potency, µM (top dose mostly 32.9 µM), for inactives: at the highest dose activity, positive = growth rescue, usual class: activators; calls by dose curve; further: 0% is about no effect; nearly all actives have a fitted effect of over 55% in size
# Sm TGR block: S. mansoni TGR enzyme inhibition | purified TGR, DTNB reduction, TNB absorbance 405 nm | Q962Y6 | Potency, µM (highest dose often 114 µM), without a hit: top-dose activity change, negative = inhibition, hits mostly inhibitors | actives 3% (n = 360,000); further: on the % scale 0 is the no-effect control and ±100 the full control effect; nearly all actives have a fitted effect of over 60% in size
#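 First, TGR (20 nM dispensed) and NADPH were mixed with compound. Second, a 15 min room-temperature incubation followed. Third, further NADPH and then DTNB were added to start the reaction. Finally, TNB absorbance was monitored kinetically.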
# AmpC inh no detg: blocks E. coli AmpC beta-lactamase in detergent-free assay; AmpC nitrocefin hydrolysis, absorbance 480 nm, 0.0001% Triton; Potency, µM (highest dose often 57.1 µM), for inactives: at the highest dose activity change, negative = inhibition, hits mostly inhibitors; actives 0.52% (n = 330,000);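 further: plate controls were no compound for no effect and no enzyme for full effect; nearly all actives have a fitted effect of over 20% in size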
#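 20 mM phosphate pH 7.0 + 0.01% (detergent screen) or 0.0001% Triton X-100; 5.3 nM AmpC reagent; cpd preinc 15 min RT; nitrocefin (800 uM stock) to start; A480 q20 s × 4 min; Activity was normalised to no-enzyme and no-compound control wells.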
# RE007 growth inh: less growth of the S. pombe RE007 Vpr strain; S. pombe RE007 Vpr strain, BacTiter-Glo ATP luminescence, 24 h; Potency, µM (highest dose often 92.2 µM), inactives show top-dose activity change, negative = less growth, most hits filed as inhibitors; actives 0.21% (n = 360,000); AID 651644; active means well fitted falling curve with a large enough effect; inconclusive means small, poorly fitted or top-dose-only effect; inactive means no such curve, though single readings can be large or run the other way; further: on the % scale 0 is the no-effect control and ±100 the full control effect; nearly all actives have a fitted effect of over 50% in size
#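 Fission yeast strain RE007, carrying one chromosomally integrated HIV-1 vpr copy, was seeded at OD 0.01 in PMG+AL medium with 23 nL pinned compound. After 24 h at 30 °C and 99% humidity, viability was read by BacTiter-Glo luminescence.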
# An asterisk follows results filed as active; ? = inconclusive; . = no result given; [ ] = another dose, or the depositor's remark. Unless noted, the call rests on the fitted dose curve; in most records, active means well fitted curve in the direction sought with a large enough effect; inconclusive means small, poorly fitted or top-dose-only effect, or another doubt; inactive means no such curve, though single readings can be large; an effect the other way counts as inactive or inconclusive. Potency means the concentration at half of the fitted maximal effect.
SMILES,AmpC inh detg,TbPYK inhibitor,SARS PLP yeast,Sm TGR block,AmpC inh no detg,RE007 growth inh
O=C1NC(=O)N(Cc2ccc(F)cc2)C(=O)/C1=C\c1ccc(N2CCCC2)cc1,-1%,-7%,0%,1.3µM*,-46%,13%
O=C(Oc1ccc2ccc(=O)oc2c1)c1ccc([N+](=O)[O-])cc1,4%,-8%,2%,-19%,-20%,-17%
Cc1cc(-c2n[nH]c(=S)n2/N=C/C=C/c2ccco2)n[nH]1,-2%,-38%,1%,22µM*,-29%,6%
CNC(=S)Nc1cccc(C(=O)OC)c1,13%,2%,0%,32µM*,-12%,2%
CN(C(=O)CSc1nc2cc(Cl)ccc2c(=O)n1Cc1ccco1)C1CCS(=O)(=O)C1 (stereo not given),1%,-13%,0%,-13%,96%,3%
CCOc1ccc(S(=O)(=O)Nc2cccc(-c3ccc(OCC)nn3)c2)cc1,-4%,-8%,.,-5%,.,.
Cc1nc(Nc2nc(CSc3nc4ccccc4[nH]3)cc(=O)[nH]2)nc2ccccc12,0%,1%,2%,-4%,42%,14%
c1ccc(C2=NN(c3ccccc3)CC2)cc1,6%,-2%,-1%,5µM*,-33%,-6%
O=S(=O)(NCC(c1ccco1)S(=O)(=O)c1ccccc1)c1cc(F)ccc1F (stereo not given),-1%,5%,.,7.1µM*,.,.
COc1ccc(C)cc1NC(=O)C1CCN(S(=O)(=O)c2ccc3[nH]c4c(c3c2)CCCCC4)CC1,6%,-8%[15.4 µM],.,0%,.,.
COCCn1nnnc1C(c1ccccc1)N1CCN(c2ccccc2)CC1 (stereo not given),1%,-10%,12%,-18%,12%,6%
COc1ccc(CCNc2nc(-c3ccc(OC)c(OC)c3)cc(C(F)(F)F)n2)cc1OC,6%,13%,.,5%,.,.
Cc1cc(O)c(C(c2ccccc2)N2CCC(C)CC2)c(=O)n1Cc1ccco1 (stereo not given),-6%,6%,.,28µM*,.,.
Clc1nc(CN2CCCCC2)nc2sc3c(c12)CCCC3,-3%,24%,2%,20µM*,-14%,-11%
COc1cccc(-n2nc(C#N)c(Cl)cc2=O)c1,-1%,1%,-18%,2.5µM*,-21%,?
O=C(CSc1nccn1-c1cccc(Cl)c1)Nc1ccc2c(c1)OCO2,3%,0%,.,10%,.,.
COc1cc(C2OC(=O)c3c2ccc(OC)c3OC)ccc1O (stereo not given),-13%,.,6%,28µM*,1%,.
COc1ccc(-c2n[nH]c(=S)n2/N=C/c2cccn2C)cc1,2%,2.5µM*,-1%,5%,-32%,3%
COC(=O)C(NC(=O)CCc1c(C)nc2c(-c3ccccc3)c(C)nn2c1C)C(C)C (stereo not given),-10%,-14%,.,-14%,.,.
CC(=O)Nc1ccc(S(=O)(=O)N(Cc2cc3ccc(C)cc3[nH]c2=O)CC2CCCO2)cc1 (stereo not given),2%,0%,?,-4%,81%,6%
Cc1ccc(S(=O)(=O)N(CC(=O)NCCc2ccc(Cl)cc2)c2ccccc2C)cc1,0%,-2%,.,3%,.,.
O=P(N1CCCCCC1)(N1CCCCCC1)N1CC1,.,5%,.,.,.,-2%
Cc1oc(C)c2c(=O)ccc3c(c12)OC(N)=C(C#N)C3c1ccccc1 (stereo not given),0%,4%,-1%,28µM*,?,7%
O=C(COC(=O)c1ccc([N+](=O)[O-])o1)Nc1cccc2ccccc12,-8%,-1%,-5%,14µM*,-43%,-13%
COc1ccc(S(=O)(=O)NCCc2sc(-c3cccnc3)nc2C)c(F)c1,6%,-3%,.,6%,.,.
SMILES,AmpC inh detg,TbPYK inhibitor,SARS PLP yeast,Sm TGR block,AmpC inh no detg,RE007 growth inh
Cc1ccc(Cn2c(-c3ccccc3)nc3ccccc32)cc1,14%,5%,.,8%,.,.
O=C(C1=C(O)C(=O)N(CCN2CCOCC2)C1c1cccc(Br)c1)c1cc2ccccc2o1 (stereo not given),4%,-2%,-3%,0%,33%,8%
CCCCN(C)C(=O)CN1C(=O)c2cccnc2Oc2ccc(Cl)cc21,4%,-1%[15.4 µM],.,-5%,.,.
Cc1ccc(Cl)cc1N1CCN(C(=O)C2CCN(c3nnc(-n4cccc4)s3)CC2)CC1,?,-1%,-17%,1%,1.8µM*,-4%
CCOC(=O)c1cnc(Nc2nc3ccccc3o2)nc1CN1CCN(C)CC1,-4%,5%,1%,50µM*,-7%,-6%
CC(C)CCn1c(=O)c2ccccc2n2c(CCl)nnc12,-4%,-5%,1%,3.2µM*,-18%,0%
O=C1NC(=Nc2ccc3ccccc3c2)S/C1=C/c1ccco1,2%,-12%,1%,28µM*,32µM*,-30%
CC1(OC(=O)C2CCCC2)C(=O)C=C2C=C(c3ccsc3)OC=C2C1=O (stereo not given),-7%,-14%,0%,45µM*,-17%,-23%
O=C(O)CCCCCN1C(=O)/C(=C\c2ccc(-c3ccc(Cl)cc3)o2)SC1=S,1%,-3%,-1%,?,-22%,20%
CCc1ccccc1NC(=O)c1cc(S(=O)(=O)N2CCc3ccccc32)ccc1F,7%,-9%,.,9%,.,.
COc1cc(/C=N/N2CCN(Cc3ccc(C)cc3)CC2)cc(OC)c1O,-17%,14µM*,7%,?,36%,14%
COc1cc2c(cc1OC)C1O[C@](CCCCN3C(=O)c4ccccc4C3=O)(C2)Oc2c1c(=O)oc1ccc(F)cc21,-6%[22.9 µM],.,-3%[6.58 µM],2.5µM*,-28%[11.4 µM],.
O=C(Cc1ccccc1)N/N=C/c1ccc(OC(=O)/C=C\c2ccco2)cc1,5%,0%,-4%,35µM*,-30%,6%
Cc1ccccc1NC(=S)Nc1ccc2[nH]c(=O)[nH]c2c1,0%,-7%,1%,-33%,-10%,-8%
Cc1cc(NC(=O)Nc2nnc(N(C)Cc3ccccc3)s2)ccc1Br,-5%,-6%,.,0%,.,.
COc1ccc(OC)c(N=c2ssnc2Cl)c1,-10%,28µM*,0%,56µM*,-32%,?
Cc1ccc2[nH]c(=O)c(CN(CCCO)S(=O)(=O)c3c(C)ccc4nsnc34)cc2c1,?,-1%,-4%,8%,-14%,-22%
COC(=O)C1=C(C)OC(N)=C(C#N)C1c1ccccc1F (stereo not given),?,3%,-3%,2%,-25%,13%
OCCN1CCN(C(c2cccs2)c2ccc3cccnc3c2O)CC1 (stereo not given),-14%,.,-33%,0.32µM*,-23%,.
COC(=O)c1cc(C(=O)OCC(=O)c2ccc3c(c2)NC(=O)CO3)cc([N+](=O)[O-])c1,0%,-6%,-1%,40µM*,-20%,-11%

# Source: PubChem (National Center for Advancing Translational Sciences (NCATS))
